Inconclusive results are not listed. Unmarked numbers belong to inactive results. Activity calls are given as the source filed them. Unless noted, calls follow the shape of the dose curve; as a rule, active = well fitted curve in the direction sought with a large enough effect in the repeat runs; inconclusive = weak or mixed curves; inactive = no such curve, though single readings can be large; an effect the other way counts as inactive or inconclusive.

Assay [1] can be described thus: qHTS assay to identify aromatase inhibitors - cell viability counter screen (AID 743084;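 also: cells stimulated with testosterone during compound exposure; nearly all actives have a fitted effect of over 55% in size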; also: potency is read from the fitted curve at half-maximal effect). (qHTS replaces the single test concentration by a dilution series.)
Assay [2] deals with Aryl hydrocarbon receptor (Homo sapiens) (UniProt P35869). Nature of the assay: qHTS assay to identify small molecule that activate the aryl hydrocarbon receptor (AhR) signaling pathway (AID 743085). Also: nearly all actives have a fitted effect of over 15% in size. Also: potency is read from the fitted curve at half-maximal effect.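 As to activation: HG2L7.5c1 human HepG2 liver cells with stably integrated DRE-driven firefly reporter; series mostly up to about 70 µM.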 The procedure, abridged: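 Luminescence (ONE-Glo) from a dioxin-responsive-element luciferase reporter in HG2L7.5c1 HepG2 cells after 24 hr compound exposure at 37C; viability measured by CellTiter-Fluor fluorescence beforehand.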
Aryl hydrocarbon receptor (Homo sapiens), sequence (P35869 whole entry, looked up): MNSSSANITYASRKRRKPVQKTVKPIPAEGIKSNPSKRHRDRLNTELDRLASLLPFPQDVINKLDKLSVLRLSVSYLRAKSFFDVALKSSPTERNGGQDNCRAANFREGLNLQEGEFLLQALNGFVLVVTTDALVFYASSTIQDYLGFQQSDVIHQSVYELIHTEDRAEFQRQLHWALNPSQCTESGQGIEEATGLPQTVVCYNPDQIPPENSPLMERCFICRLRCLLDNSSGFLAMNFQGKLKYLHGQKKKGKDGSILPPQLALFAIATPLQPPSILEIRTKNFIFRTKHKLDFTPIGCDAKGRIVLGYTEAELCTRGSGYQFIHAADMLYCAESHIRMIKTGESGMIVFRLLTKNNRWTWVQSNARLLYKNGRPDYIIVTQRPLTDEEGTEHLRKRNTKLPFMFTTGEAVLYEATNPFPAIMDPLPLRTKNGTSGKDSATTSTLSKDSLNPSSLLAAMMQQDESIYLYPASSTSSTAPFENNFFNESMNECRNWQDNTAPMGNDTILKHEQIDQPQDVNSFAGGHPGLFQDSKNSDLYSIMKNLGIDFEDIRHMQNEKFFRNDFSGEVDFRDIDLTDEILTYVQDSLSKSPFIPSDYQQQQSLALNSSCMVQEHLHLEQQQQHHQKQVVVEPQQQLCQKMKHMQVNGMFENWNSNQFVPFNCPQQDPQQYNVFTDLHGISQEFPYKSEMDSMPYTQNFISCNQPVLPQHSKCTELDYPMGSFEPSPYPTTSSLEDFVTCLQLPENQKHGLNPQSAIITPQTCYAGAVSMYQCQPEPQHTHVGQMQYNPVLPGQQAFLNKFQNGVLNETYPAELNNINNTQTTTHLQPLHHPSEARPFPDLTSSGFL

In assay [3] the target is Nuclear receptor subfamily 1 group I member 2 (Rattus norvegicus) (UniProt Q9R1A7). Nature of the assay: Rat pregnane X receptor (rPXR) activation by small molecules, qHTS assay (AID 1346983). Also: nearly all actives have a fitted effect of over 20% in size. The note with it: rPXR luciferase reporter cells, One-Glo luminescence, 24 h; max activation: stronger effect = higher value. In short, it runs like this: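 Cell-based rPXR activation assay: rPXR cells, 2,000 per well, rested 5hr at 37 C, then exposed to compounds in DMSO for 24 hr at 37 C. Luciferase activity read by One-Glo luminescence after 30 min at room temperature.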
Nuclear receptor subfamily 1 group I member 2 (Rattus norvegicus), sequence (Q9R1A7 whole entry, looked up): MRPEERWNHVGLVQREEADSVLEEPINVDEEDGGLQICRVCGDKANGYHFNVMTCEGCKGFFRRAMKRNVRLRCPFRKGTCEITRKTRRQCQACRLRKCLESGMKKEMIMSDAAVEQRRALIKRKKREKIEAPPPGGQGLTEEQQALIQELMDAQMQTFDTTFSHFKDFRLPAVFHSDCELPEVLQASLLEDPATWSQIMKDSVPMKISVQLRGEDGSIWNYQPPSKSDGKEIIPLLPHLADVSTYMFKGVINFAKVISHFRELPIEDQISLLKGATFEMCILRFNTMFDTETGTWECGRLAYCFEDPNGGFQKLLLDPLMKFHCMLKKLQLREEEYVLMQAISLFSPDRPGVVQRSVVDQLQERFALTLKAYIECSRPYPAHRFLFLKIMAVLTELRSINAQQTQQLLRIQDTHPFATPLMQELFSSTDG

Assay [4] addresses Nuclear receptor subfamily 1 group I member 2 (Homo sapiens) (UniProt O75469). The assay can be described thus: CYP3A4 induction through human pregnane X receptor (PXR) by small molecules, qHTS assay (AID 1346984). Also: nearly all actives have a fitted effect of over 40% in size. Also: potency is read from the fitted curve at half-maximal effect. The procedure, abridged: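 qHTS, concentration-response format: HepG2 DPX-2 line, PXR/CYP3A4-luc. Exposure 24 h, 37C. Substrate Luciferin-IPA 3uM final, 3 h. Detection One-Glo, 30 min RT.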

The nature of assay [5]: qHTS assay to identify small molecule that activate the aryl hydrocarbon receptor (AhR) signaling pathway - cell viability counter screen (AID 743086).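 Also: HepG2 liver cells carrying the AhR DRE luciferase reporter; series mostly up to about 70 µM; nearly all actives have a fitted effect of over 45% in size.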 In short, it runs like this: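 HepG2-AhR-luc (HG2L7.5c1) cells, 4000/well, treated 24 h at 37 C with compound; viability measured as CellTiter-Fluor fluorescence after 30 min in the same wells as the luciferase read.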
Assay [6] deals with Peroxisome proliferator-activated receptor gamma (Homo sapiens) (UniProt P37231). The assay can be described thus: qHTS assay to identify small molecule agonists of the peroxisome proliferator-activated receptor gamma (PPARg) signaling pathway (AID 743094; active = well fitted activation curve with a large enough effect in the signal ratio in the repeat runs, not every such curve was filed as active; the % refers to the signal ratio). The procedure, abridged:
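Following 5 h plating at 37C, PPARg-bla HEK293H cells receive compound or DMSO for 17 h; fluorescence intensity is recorded after LiveBLAzer B/G loading for 1 h at room temperature.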

For assay [7], the target named is Nuclear receptor subfamily 1 group I member 2 (Homo sapiens) (UniProt O75469). The assay can be described thus: Human pregnane X receptor (PXR) activation by small molecules, qHTS assay (AID 1346985). Also: nearly all actives have a fitted effect of over 40% in size. Also: potency is read from the fitted curve at half-maximal effect. The procedure, abridged:
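DPX-2 cells (HepG2 co-transfected with a PXR response element and a CYP3A4-promoter luciferase construct) were seeded at 2,000 per well, rested 5 hr at 37C, then exposed to DMSO-dissolved compounds for 24 hr. Activation was read as luciferase luminescence.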
% is scaled to controls: 0 for no effect and ±100 for the full control effect.

Peroxisome proliferator-activated receptor gamma (Homo sapiens), sequence (P37231 whole entry, looked up): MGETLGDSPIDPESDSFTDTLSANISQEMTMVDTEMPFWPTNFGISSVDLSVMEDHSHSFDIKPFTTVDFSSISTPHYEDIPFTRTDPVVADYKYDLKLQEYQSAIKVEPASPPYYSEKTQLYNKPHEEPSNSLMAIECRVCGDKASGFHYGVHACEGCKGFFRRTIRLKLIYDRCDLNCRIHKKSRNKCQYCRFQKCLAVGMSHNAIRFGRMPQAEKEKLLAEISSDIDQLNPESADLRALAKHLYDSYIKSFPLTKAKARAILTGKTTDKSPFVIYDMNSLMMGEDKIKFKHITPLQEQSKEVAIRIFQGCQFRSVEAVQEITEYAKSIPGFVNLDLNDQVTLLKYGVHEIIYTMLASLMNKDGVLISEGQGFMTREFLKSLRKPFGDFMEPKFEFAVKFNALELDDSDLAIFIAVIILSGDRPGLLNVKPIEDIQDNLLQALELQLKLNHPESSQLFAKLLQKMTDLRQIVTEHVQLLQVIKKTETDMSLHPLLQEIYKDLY

As for `CN1CCC(CN2c3ccccc3Sc3ccccc32)C1` (stereo unspecified), the Potency result in assay [1] and in assay [2] was “inactive” in each case. For the same molecule, the max activation in assay [3] is -2.87%. For the same molecule, the Potency in assay [4] was 0.891 µM (active).
As for `CCCCCCCN(CC)CCCC(O)c1ccc(NS(C)(=O)=O)cc1` (stereo unspecified), the Potency entry in assay [1], in assay [2] and in assay [5] was “inactive” in each case.
Regarding `CN(C)CCOc1ccccc1Cc1ccccc1` (tested in a mixture with another compound), the Potency entry in assay [2] and in assay [5] was “inactive” throughout.
In the case of `C/C=C(/CC[C@@H](C)[C@H]1CC[C@H]2C3=CC[C@H]4[C@H](C)[C@@H](O)CC[C@]4(C)[C@H]3CC[C@]12C)C(C)C`, the Potency entry in assay [1], in assay [2], in assay [5] and in assay [6] was “inactive” each time.
In the case of `CC(CN(C)C)CN1c2ccccc2Sc2ccc(C(F)(F)F)cc21` (stereo unspecified), the Potency entry in assay [1] and in assay [2] was “inactive” each time. Further, the Potency is 12.6 µM (active) in assay [4] and 25.1 µM (active) in assay [7].
On to `Cc1ccc(C2(O)CCN(CCCC(=O)c3ccc(F)cc3)CC2)cc1`, for which the Potency entry in assay [1] is “inactive”.
Consider `O=C(CCCN1CCC(n2c(=S)[nH]c3ccccc32)CC1)c1ccc(F)cc1`, for which the Potency entry in assay [1] and in assay [5] was “inactive” each time. Also, the Potency in assay [2] was 11.9 µM (active).
For the molecule `CCc1ccc2c(c1)N(CC(C)CN(C)C)c1ccccc1S2` (stereo unspecified), in assay [2], the Potency result was “inactive”. Also, the max activation in assay [3] is 1.61%. Further, the Potency in assay [4] is 12.6 µM (active).
Regarding `CC(CN1c2ccccc2Sc2ccc(S(=O)(=O)N(C)C)cc21)N(C)C` (stereo unspecified), the Potency result in assay [1] and in assay [6] was “inactive” each time.
Take `CC(C)(C)C1(O)CCN2CC3c4ccccc4CCc4cccc(c43)C2C1` (stereo unspecified): the Potency result in assay [2] and in assay [6] was “inactive” in each case. In addition, the Potency in assay [7] is 14.1 µM (active).
As to `CN1CCCC(CN2c3ccccc3Sc3ccccc32)C1` (stereo unspecified), the Potency result in assay [1], in assay [2], in assay [5] and in assay [6] was “inactive” throughout. The max activation in assay [3] is -5.65%. In assay [4], the Potency is 25.1 µM (active).
`c1ccc2c(c1)Sc1ccccc1N2CCN1CCCC1`: the Potency entry in assay [1] and in assay [6] was “inactive” throughout. The results for the Potency in assay [4] and in assay [7] were 10 µM (active) and 25.1 µM (active), respectively.
For the molecule `CCCCCCCCCCCCCCCC(=O)O[C@@H]1CC(C)=C(/C=C/C(C)=C/C=C/C(C)=C/C=C/C=C(C)/C=C/C=C(C)/C=C/C2=C(C)C[C@@H](OC(=O)CCCCCCCCCCCCCCC)CC2(C)C)C(C)(C)C1`, the Potency entry in assay [1], in assay [2], in assay [5] and in assay [6] was “inactive” in each case.
In the case of `CCCCCCCCCCCCCCCCCCCCCC(=O)Nc1ccn([C@@H]2O[C@H](CO)[C@@H](O)[C@@H]2O)c(=O)n1`, the Potency entry in assay [1], in assay [2], in assay [5], in assay [6], in assay [4] and in assay [7] was “inactive” each time.
With `O=C(OCCO)c1ccccc1O`, the Potency result in assay [1], in assay [2], in assay [5] and in assay [6] was “inactive” each time.
Regarding `CN1CCN(CCC=C2c3ccccc3Sc3ccc(S(=O)(=O)N(C)C)cc32)CC1`, the Potency in assay [1] was 29.8 µM (active). Besides, the Potency result in assay [2] is “inactive”.
Take `C[C@]12CCC(=O)C[C@@H]1CC[C@@H]1[C@@H]2CC[C@]2(C)C=CC[C@@H]12`: the Potency result in assay [1], in assay [5], in assay [6], in assay [4] and in assay [7] was “inactive” each time.
As for `O=C1CSC2(CCN(CCCN3c4ccccc4Sc4ccc(Cl)cc43)CC2)N1`, the Potency in assay [2] is 13.3 µM (active). Further, in assay [3], the max activation was 2.22%. Also, the Potency result in assay [4] was “inactive”.
As for `CCCCC(=O)OCC(=O)[C@]1(O)Cc2c(O)c3c(c(O)c2[C@@H](O[C@H]2C[C@H](NC(=O)C(F)(F)F)[C@H](O)[C@H](C)O2)C1)C(=O)c1c(OC)cccc1C3=O`, the Potency entry in assay [2], in assay [4] and in assay [7] was “inactive” each time.
On to `O=C(CCCN1CCC(C(=O)c2ccc(F)cc2)CC1)c1ccc(F)cc1`, for which the Potency result in assay [1], in assay [2], in assay [5] and in assay [6] was “inactive” throughout. The max activation in assay [3] was 4%. Further, the Potency in assay [7] is 15.8 µM (active).
Turning to `CC(C)(C)NC[C@H](O)COc1ccccc1C1CCCC1`, the Potency entry in assay [1], in assay [2], in assay [5], in assay [6], in assay [4] and in assay [7] was “inactive” throughout.
On to `C=C[C@]1(C)C[C@@H](OC(=O)CSCCN(CC)CC)[C@]2(C)[C@H](C)CC[C@]3(CCC(=O)[C@H]32)[C@@H](C)[C@@H]1O`, for which the Potency result in assay [2], in assay [6] and in assay [4] was “inactive” throughout. Further, the Potency in assay [7] is 15.8 µM (active).
Consider `CC(=O)[C@@]1(O)CC[C@H]2[C@@H]3C=C(Cl)C4=CC(=O)CC[C@]4(C)[C@H]3CC[C@@]21C`, for which the Potency result in assay [1], in assay [2] and in assay [5] was “inactive” throughout.
Consider `CCOC(=O)CN[C@@H](C(=O)N1CC[C@H]1C(=O)NCc1ccc(/C(N)=N/O)cc1)C1CCCCC1`, for which the Potency result in assay [2] and in assay [6] was “inactive” in each case.
On to `CCC(=O)OCC(=O)[C@@]1(OC(=O)CC)[C@@H](C)C[C@H]2[C@@H]3CCC4=CC(=O)C=C[C@]4(C)[C@@]3(F)[C@@H](O)C[C@@]21C`, for which the Potency entry in assay [1], in assay [2], in assay [5] and in assay [6] was “inactive” in each case.
